We go through five molecules from PubChem BioAssay.

The structures appear in SMILES notation. Active and inactive are the calls of the source.

One assay has as its target Albumin (Bos taurus) (UniProt P02769). In words: compounds binding labelled BSA control protein – biochemical, small-molecule microarray, Alexa647 label, 635/667 nm fluorescence, artefact control for SMM control protein annotation, profiling panel (AID 1118).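 Further: score merges 667 nm emission intensity and signal-to-noise per printed compound spot.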 The note with it: BSA-A647 binding, fluorescence 635 nm, higher = more signal.
Assay [1] can be described thus: probe aXIP binding to arrayed compounds – biochemical, NeuroSMM set, 635/667 nm fluorescence, primary screen (AID 1119).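 Further: probe is the protein aXip251-270 applied at 1 µg/mL to compound-printed slides; binding of probe to printed compounds measured as 667 nm fluorescence plus signal to noise.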 The following applies: small-molecule microarray, higher = more signal, called active from +8 up or from −8 down.
Assay [2] can be described thus: probe aNOTCH3 binding on compound microarray – biochemical, small-molecule microarray, 635/667 nm fluorescence, primary screen (AID 1120).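 Further: probe is a biotin-tagged antibody raised against NOTCH3 rather than NOTCH3 protein; score merges spot fluorescence near 667 nm with spot signal to noise.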 The note with it: higher = more signal.
Assay [3] is described as follows: probe aNOTCH2 binding on compound microarray – biochemical, small-molecule microarray, 635/667 nm fluorescence, primary screen (AID 1121).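 Further: score merges feature fluorescence read at 667 nm with its signal to noise.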 The following applies: higher = more signal.
Assay [4] deals with Carbonic anhydrase 2 (Homo sapiens) (UniProt P00918). The assay can be described thus: compounds binding carbonic anhydrase 2 – biochemical, small-molecule microarray, Alexa647-labelled CAII, profiling panel (AID 1122). The following applies: CAII-A647 binding fluorescence, higher = more signal.
A short description of assay [5]: COS7 lysate on small-molecule microarray, probe aHis, 635 nm (AID 1123).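 Further: z-score combines 667nm fluorescence intensity with signal-to-noise per printed compound spot.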 The note with it: COS7 cell lysate, fluorescence, higher = more signal.
Assay [6] is described as follows: probe aLAP1 signal on lysate-treated microarray – cell lysate, small-molecule microarray, COS7 lysate, primary screen (AID 1124).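 Further: lysate comes from COS7 cells expressing LAP1 and is applied at 0.3 µg/mL; score merges spot fluorescence near 667 nm with signal-to-noise over triplicate slides.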 The note with it: probe aLAP1, fluorescence, higher = more signal.
The subject of the next assay is Sam68 (KHDRBS1). In words: compounds binding KHDRBS1 protein – biochemical, small-molecule microarray, 635 nm fluorescence, primary screen (AID 1125).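 Further: score merges 667 nm channel intensity with signal to noise over triplicate slides.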 The following applies: higher = more signal.
Assay [7] deals with Chordin-like protein 2 (CHRDL2). The assay can be described thus: compounds binding chordin-like 2 – biochemical, small-molecule microarray, 635 nm fluorescence, primary screen (AID 1126).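 Further: printed compound slides probed with Chrdl2 protein at 4 µg/mL for 1 h at 4 C; score merges 667 nm emission intensity with signal to noise over three replicate slides.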 The following applies: fluorescence 635 nm, higher = more signal.
In assay [8] the target is Concanavalin-A (Canavalia ensiformis) (UniProt P02866). The assay can be described thus: compounds binding concanavalin A lectin – biochemical, small-molecule microarray, Alexa647 label, 635 nm, artefact control for SMM control protein annotation, primary screen (AID 1127).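 Further: z combines 667 nm emission intensity with signal-to-noise across three replicate slides.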 The note with it: ConA-A647 binding fluorescence, higher = more signal.
The nature of assay [9]: compounds binding Alexa647 anti-His antibody – biochemical, small-molecule microarray, 635 nm fluorescence, artefact control for SMM control protein annotation, primary screen (AID 1128).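 Further: score merges feature fluorescence with signal-to-noise for each printed compound spot.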 The note with it: higher = more signal.
For assay [10], the system named is Human papillomavirus type 1a E7 protein (residues 1-88). In words: HPV1a E7 small-molecule binders, primary screen, biochemical, small-molecule microarray, residues 1-88, 635 nm (AID 1129). The following applies: small-molecule microarray binding, fluorescence 635 nm; higher = more signal.
Assay [11] concerns the target Focal adhesion kinase 1 (Homo sapiens) (UniProt Q05397). The assay can be described thus: PTK2 protein binding on printed compound slides – biochemical, small-molecule microarray, 635/667 nm fluorescence, BSA, DTT, primary screen (AID 1130).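 Further: composite of spot emission at 667 nm and signal to noise over triplicate slides.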 The note with it: 635 nm fluorescence, higher = more signal.
Assay [12] deals with Fibrinogen (Alexa647-labelled). The assay can be described thus: Alexa647-fibrinogen binding to printed small molecules – biochemical, small-molecule microarray, 635/667 nm fluorescence, artefact control for SMM control-protein annotation, profiling panel (AID 1131).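 Further: z-score merges 667 nm fluorescence with per-spot signal-to-noise over triplicate slides.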 The note with it: fibrinogen-A647 binding fluorescence, higher = more signal.
The target of assay [13] is Follistatin (Homo sapiens) (UniProt P19883). In words: FST protein binding to printed compounds – biochemical, small-molecule microarray, 635/667 nm fluorescence, primary screen (AID 1132). The following applies: 635 nm fluorescence, higher = more signal.
Assay [14] deals with Fibroblast growth factor 2 (Homo sapiens) (UniProt P09038). In words: basic fibroblast growth factor binding to printed compounds – biochemical, small-molecule microarray, 635/667 nm fluorescence, primary screen (AID 1133). The following applies: FGF2, fluorescence 635/667, higher = more signal.
Assay [15] in a line: JC-1 mitochondrial potential readout, lung cancer cells – cell-based, A549, JC-1 fluorescence, basal, 24 h, 100 nL, profiling panel (AID 1138).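 Further: A549 lung adenocarcinoma cells under basal conditions with no added stimulus; test concentration not given here.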 The following applies: higher = more signal.
The next assay deals with Lefty1. The assay can be described thus: Lefty1 protein binding to printed compounds – biochemical, small-molecule microarray, 635/667 nm fluorescence, primary screen (AID 1139). The following applies: fluorescence 635/667, higher = more signal.
For assay [16], the system named is wheat germ agglutinin (Triticum aestivum), Alexa647-labelled. The assay can be described thus: Alexa647-WGA lectin binding to printed small molecules – biochemical, small-molecule microarray, 635/667 nm fluorescence, artefact control for SMM control-protein annotation, profiling panel (AID 1140).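 Further: score merges 667 nm feature emission with signal to noise over triplicate slides.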 The note with it: WGA-A647 binding, 635 nm fluorescence, higher = more signal.

For assay [17], the target named is Luciferin 4-monooxygenase (Photinus pyralis) (UniProt P08659). In words: inhibition of purified Photinus pyralis luciferase – biochemical, luminescence, purified enzyme, 2006 set, primary screen (AID 1141).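 Further: cell-free assay with purified firefly luciferase at 100 ng per well in PBS; test concentration not given here.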 The following applies: purified firefly luciferase, SteadyGlo luminescence, 30 min; higher = more signal, called active from +8 up or from −8 down.
Sequence of Luciferin 4-monooxygenase (Photinus pyralis) (P08659 whole entry, looked up): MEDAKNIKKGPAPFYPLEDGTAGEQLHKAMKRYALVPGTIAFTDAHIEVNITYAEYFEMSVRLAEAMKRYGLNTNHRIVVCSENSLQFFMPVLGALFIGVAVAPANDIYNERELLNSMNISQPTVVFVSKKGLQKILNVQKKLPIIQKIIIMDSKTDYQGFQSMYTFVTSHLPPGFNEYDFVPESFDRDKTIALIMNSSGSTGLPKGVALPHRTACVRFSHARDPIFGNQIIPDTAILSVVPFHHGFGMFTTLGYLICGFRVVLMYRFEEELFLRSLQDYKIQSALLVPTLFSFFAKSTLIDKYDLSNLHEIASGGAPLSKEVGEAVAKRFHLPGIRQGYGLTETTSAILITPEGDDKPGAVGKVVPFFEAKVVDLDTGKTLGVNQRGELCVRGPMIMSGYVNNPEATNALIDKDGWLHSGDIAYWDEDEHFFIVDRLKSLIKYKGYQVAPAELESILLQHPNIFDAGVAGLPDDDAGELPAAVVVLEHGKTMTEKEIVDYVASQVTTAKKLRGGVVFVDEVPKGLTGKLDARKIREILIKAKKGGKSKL

Sequence of Fibroblast growth factor 2 (Homo sapiens) (P09038 whole entry, looked up): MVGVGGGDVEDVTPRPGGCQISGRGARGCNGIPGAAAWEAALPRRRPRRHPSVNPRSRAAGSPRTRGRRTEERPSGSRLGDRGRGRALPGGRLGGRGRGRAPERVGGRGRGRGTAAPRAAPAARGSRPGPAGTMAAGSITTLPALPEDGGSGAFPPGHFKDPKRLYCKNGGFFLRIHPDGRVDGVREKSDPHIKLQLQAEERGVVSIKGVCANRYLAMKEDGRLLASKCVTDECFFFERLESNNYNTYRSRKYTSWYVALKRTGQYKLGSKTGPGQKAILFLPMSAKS
Sequence of Concanavalin-A (Canavalia ensiformis) (P02866 whole entry, looked up): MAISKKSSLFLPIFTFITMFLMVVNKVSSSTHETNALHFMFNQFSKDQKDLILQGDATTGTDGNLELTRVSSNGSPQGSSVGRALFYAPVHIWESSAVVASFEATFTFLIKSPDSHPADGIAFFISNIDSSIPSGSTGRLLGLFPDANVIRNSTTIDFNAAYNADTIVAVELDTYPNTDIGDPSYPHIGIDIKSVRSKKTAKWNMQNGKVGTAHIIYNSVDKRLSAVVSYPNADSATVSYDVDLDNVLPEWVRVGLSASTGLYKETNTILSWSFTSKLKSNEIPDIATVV
Sequence of Follistatin (Homo sapiens) (P19883 whole entry, looked up): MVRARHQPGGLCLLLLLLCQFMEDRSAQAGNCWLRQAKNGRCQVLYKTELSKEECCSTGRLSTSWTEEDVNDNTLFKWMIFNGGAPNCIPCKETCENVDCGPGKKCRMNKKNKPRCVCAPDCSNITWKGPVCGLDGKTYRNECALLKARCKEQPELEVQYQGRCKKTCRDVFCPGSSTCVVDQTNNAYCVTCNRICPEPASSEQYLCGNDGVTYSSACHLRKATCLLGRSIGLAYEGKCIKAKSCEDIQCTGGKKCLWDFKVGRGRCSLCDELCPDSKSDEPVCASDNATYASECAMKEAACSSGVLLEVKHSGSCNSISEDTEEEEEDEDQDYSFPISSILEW
Sequence of Focal adhesion kinase 1 (Homo sapiens) (Q05397 whole entry, looked up): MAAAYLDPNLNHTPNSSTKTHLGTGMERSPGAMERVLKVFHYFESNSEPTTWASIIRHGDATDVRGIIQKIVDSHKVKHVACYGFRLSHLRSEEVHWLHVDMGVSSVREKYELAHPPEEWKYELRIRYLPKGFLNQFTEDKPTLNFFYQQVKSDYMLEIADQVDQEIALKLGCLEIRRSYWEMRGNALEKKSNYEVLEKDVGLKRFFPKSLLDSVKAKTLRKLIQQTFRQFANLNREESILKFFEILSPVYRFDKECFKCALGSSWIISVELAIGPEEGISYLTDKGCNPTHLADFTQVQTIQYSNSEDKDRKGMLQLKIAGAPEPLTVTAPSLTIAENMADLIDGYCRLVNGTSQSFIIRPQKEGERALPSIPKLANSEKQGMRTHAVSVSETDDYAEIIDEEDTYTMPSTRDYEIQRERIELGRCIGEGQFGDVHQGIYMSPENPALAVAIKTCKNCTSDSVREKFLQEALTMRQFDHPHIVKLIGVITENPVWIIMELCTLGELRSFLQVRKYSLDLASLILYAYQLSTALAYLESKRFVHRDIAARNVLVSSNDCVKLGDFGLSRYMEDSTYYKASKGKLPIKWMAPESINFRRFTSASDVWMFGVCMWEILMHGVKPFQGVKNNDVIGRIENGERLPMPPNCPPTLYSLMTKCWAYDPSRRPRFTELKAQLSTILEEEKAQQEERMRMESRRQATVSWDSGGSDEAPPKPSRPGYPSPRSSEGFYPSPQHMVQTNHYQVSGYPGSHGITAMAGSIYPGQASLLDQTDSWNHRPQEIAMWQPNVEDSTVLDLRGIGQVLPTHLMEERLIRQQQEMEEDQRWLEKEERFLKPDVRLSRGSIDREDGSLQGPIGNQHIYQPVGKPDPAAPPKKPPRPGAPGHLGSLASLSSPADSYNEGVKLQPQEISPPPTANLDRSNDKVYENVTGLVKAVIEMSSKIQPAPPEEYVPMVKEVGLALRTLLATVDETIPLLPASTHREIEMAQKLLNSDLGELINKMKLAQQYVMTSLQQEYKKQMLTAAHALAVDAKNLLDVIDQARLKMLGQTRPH
Sequence of Albumin (Bos taurus) (P02769 whole entry, looked up): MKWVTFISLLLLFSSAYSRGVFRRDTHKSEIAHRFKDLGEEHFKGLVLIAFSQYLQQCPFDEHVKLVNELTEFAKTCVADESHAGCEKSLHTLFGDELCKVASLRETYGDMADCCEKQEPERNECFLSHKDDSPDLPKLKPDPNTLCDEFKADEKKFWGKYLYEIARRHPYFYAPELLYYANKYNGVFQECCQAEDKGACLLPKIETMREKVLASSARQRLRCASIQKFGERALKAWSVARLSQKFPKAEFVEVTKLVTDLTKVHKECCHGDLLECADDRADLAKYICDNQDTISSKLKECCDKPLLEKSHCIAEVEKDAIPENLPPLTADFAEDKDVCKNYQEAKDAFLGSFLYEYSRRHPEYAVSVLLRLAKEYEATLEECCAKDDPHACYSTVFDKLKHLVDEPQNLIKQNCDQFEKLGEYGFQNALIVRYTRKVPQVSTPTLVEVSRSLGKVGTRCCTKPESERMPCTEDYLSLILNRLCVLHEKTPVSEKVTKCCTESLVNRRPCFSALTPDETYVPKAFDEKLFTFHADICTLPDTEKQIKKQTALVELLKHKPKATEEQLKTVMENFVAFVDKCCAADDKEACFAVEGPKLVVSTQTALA

Turning to `O=C1O[C@H](c2ccccc2)[C@H](c2ccccc2)N2[C@H]1[C@@H](C(=O)Nc1nc3ccccc3s1)[C@]1(C(=O)Nc3ccccc31)[C@H]2c1ccccc1OCCO`, the composite z-score in the assay with Albumin (Bos taurus) is 0.939; in assay [2] it was 0.0242; in assay [3], -0.014; in assay [4], 0.393; in assay [5], 2.24; in assay [6], 0.921. Also, the composite z-score with Sam68 (KHDRBS1) is 1.29; in [7], -0.131; in [8] it was 0.668; in [9] it was 1.71; in [10], 0.813; in assay [11] it was 0.832. Further, the composite z-score in [12] turned out to be 0.966; in [13] it was 0.453; in assay [14], 0.64; with Lefty1 it was 0.0835; in assay [16], 1.02. Further, the composite Z-score in assay [1] was 0.417 (inactive). Moreover, the results for the z-score in [15] and in assay [17] were -1.84 and 0.389 (inactive), respectively.
As for `CC1CC/C=C\[C@H]2OC34C=CCN(C(C)C)C(=O)[C@H]3N(C(C)CO)C(=O)[C@@H]4C2C(=O)O1` (stereo not given in full), the composite z-score in the assay with Albumin (Bos taurus) is 0.702; in assay [2], -0.162; in assay [3] it was -0.115; in [4] it was 0.418; in [5] it was -0.406; in assay [6] it was -0.108. Further, the composite z-score is -0.26 with Sam68 (KHDRBS1); -0.337 in assay [7]; -0.0657 in assay [8]; -0.112 in assay [9]; -0.504 in assay [10]; -0.205 in assay [11]. Besides, the composite z-score is -1.22 in [12]; 0.305 in assay [13]; -0.455 in assay [14]; 0.572 with Lefty1; 0.748 in [16]. In assay [1], the composite Z-score was 0.439 (inactive). Also, the figures for the z-score in assay [15] and in assay [17] were 0.501 and -0.316 (inactive), respectively.
Regarding `COCCCNC(=O)[C@@]1(Cc2ccccc2I)c2ccccc2C(=O)N(Cc2ccccc2OC)[C@H]1c1ccc(CO)cc1`, the composite z-score with Albumin (Bos taurus) was -0.685; in assay [2] it was -0.134; in assay [3], -0.14; in [4], 0.542; in assay [5], 2.31; in assay [6], -0.143. Also, the composite z-score is 0.614 in the assay with Sam68 (KHDRBS1); -1.82 in [7]; 0.911 in assay [8]; 3.03 in assay [9]; 1.18 in assay [10]; 0.0958 in [11]. For the same molecule, the composite z-score in [12] is 0.198; in assay [13], -0.268; in [14] it was -0.39; in the assay with Lefty1 it was -1.26; in assay [16], 0.214. Moreover, in [1], the composite Z-score was 0.0679 (inactive). In addition, the figures for the z-score in [15] and in assay [17] were 1.93 and -0.773 (inactive), respectively.
For `C=CCC(OC(C)=O)[C@@H]1[C@@H](N(Cc2ccc(-c3ccccc3)cc2)C(=O)Cc2ccc(OC)cc2)c2cc(OCCCO)ccc2N1C(=O)c1ccc2ccccc2c1` (stereo not given in full), the composite z-score in the assay with Albumin (Bos taurus) was 0.234; in [2], -0.043; in [3] it was -0.176; in assay [4], 0.269; in [5], 0.198; in assay [6], 0.165. The composite z-score in the assay with Sam68 (KHDRBS1) was 0.0843; in assay [7], -0.225; in assay [8], 0.134; in [9] it was -0.365; in assay [10], -0.168; in assay [11], -0.0078. For the same molecule, the composite z-score is 0.186 in assay [12]; 0.458 in assay [13]; 0.338 in assay [14]; 0.146 in the assay on Lefty1; 0.266 in assay [16]. Further, the composite Z-score in assay [1] is -0.0949 (inactive). The z-score in assay [15] is 0.865; in assay [17], 0.161 (inactive).
`CC(C)(C)OC(=O)CC[C@@]1(C(=O)N2CCOCC2)N=C(c2ccc(OCCCO)cc2)O[C@@H]1c1ccccc1CN=[N+]=[N-]`: the composite z-score was found to be 0.966 with Albumin (Bos taurus); 0.144 in [2]; 0.23 in assay [3]; 0.829 in assay [4]; 3.77 in assay [5]; 0.86 in assay [6]. Also, the composite z-score in the assay with Sam68 (KHDRBS1) is 1.29; in assay [7], -0.406; in assay [8], 1.09; in assay [9], 3.27; in assay [10], 1.26; in [11], 0.855. The composite z-score in [12] is 0.949; in assay [13], 1.4; in [14] it was 1.76; with Lefty1 it was -0.271; in [16], 0.898. Further, the composite Z-score in [1] was 1.31 (inactive). For the same molecule, the z-score was 0.193 in assay [15] and -1.2 (inactive) in assay [17].
